The nature of assay [1]: growth inhibition of DIPG glioma cells, dose response, cell-based, JHH-DIPG-1, MIPE4.0, CellTiter-Glo, qHTS (AID 1347062; cut-off not given, nearly all actives have AC50 up to about 27 µM;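 on AC50: cells exposed to compound for two days before readout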). Particulars: JHH-DIPG-1 viability, CellTiter-Glo ATP luminescence.
Assay [2] can be described thus: growth inhibition of DIPG glioma cells, dose response, cell-based, SU-DIPG-XIII, MIPE5.0, CellTiter-Glo, qHTS (AID 1347064; cut-off not given, nearly all actives have AC50 up to about 23 µM). Particulars: SU-DIPG-XIII viability, CellTiter-Glo ATP luminescence. In general terms: ATP-based viability assays read luminescence as a measure of living cells.
Assay [3] is described as follows: viability loss in pontine glioma line – cell-based, SU-DIPG-XXV, MIPE5.0, CellTiter-Glo, qHTS, dose response (AID 1347065; cut-off not given, nearly all actives have AC50 up to about 26 µM;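 further: cells exposed to compound for 48 hours before ATP readout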). Particulars: CellTiter-Glo ATP luminescence.
A short description of assay [4]: SU-DIPG-VI glioma cell viability, MIPE4.0 library, CellTiter-Glo luminescence, qHTS (AID 1347066).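 Further: cells exposed to compound for 48 hours before readout.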 The following applies: CellTiter-Glo ATP luminescence.
A short description of assay [5]: SU-DIPG-XXV glioma cell viability, MIPE5.0 library, qHTS (AID 1347068; cut-off not given, nearly all actives have IC50 up to about 30 µM;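 on IC50: cells exposed to compound for 48 hours before viability readout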). On the technique in general: qHTS replaces the single test concentration by a dilution series.
Assay [6] in a line: sensitizers of A549 cells to miR-34 induction, primary screen, imaging, A549 dox-inducible miR-34, nuclei and caspase counts (AID 1347080;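 active means compounds whose cell count with miR-34 switched on is under 0.7 times the count with it off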). Particulars: A549 miR-34 inducible, Hoechst nuclei count, 48 h.
Assay [7] can be described thus: survival rescue of mitochondrial mutant cells in low glucose, primary screen, MELAS cybrids, Rieske KO mouse fibroblasts, CellTiter-Glo (AID 1508586;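 active means mean z-score across replicates of 1.96 or higher in either the MELAS or the Rieske mutant cell line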;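 further: z relative to plate mean and SD of compound and empty wells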).
Assay [8] is described as follows: growth inhibition of DIPG glioma cells, dose response, cell-based, SU-DIPG-IV, MIPE4.0, CellTiter-Glo, qHTS (AID 1347063).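 Further: compound exposure lasted 48 hours before the viability readout.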 The following applies: SU-DIPG-IV viability, CellTiter-Glo ATP luminescence.
A short description of assay [9]: LFS_MB_P medulloblastoma growth inhibition, cell-based, chromothripsis tumors, cisplatin or BGB combos (AID 1671449; in the data active means inhibition above about 80%;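 further: cells exposed for 96 hours; 0% = vehicle DMSO and 100% = killing by high DMSO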). Particulars: LFS_MB_P medulloblastoma cells.
A short description of assay [10]: HDN33 neuroblastoma growth inhibition, cell-based, chromothripsis tumors, cisplatin or BGB combos (AID 1671450; in the data active means inhibition above about 80%;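 further: cells exposed to compound for four days; 0% = vehicle DMSO and 100% = cell killing by high DMSO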). Particulars: HDN33 neuroblastoma cells, stronger effect = higher value.
Assay [11] can be described thus: ICB984 medulloblastoma cell growth inhibition, synergistic combos for chromothripsis tumors, cisplatin or BGB combos (AID 1671451; call rule not given here;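 further: cells exposed for 96 hours before readout; 0% = vehicle DMSO and 100% = killing by high DMSO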). The following applies: ICB984 medulloblastoma cells, drug combinations, stronger effect = higher value.
Assay [12] can be described thus: HTB85 osteosarcoma cell growth inhibition, synergistic combos for chromothripsis tumors, BGB or cisplatin IC20 combos (AID 1671453; in the data active means inhibition above about 80%;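 further: cells exposed for 96 hours before readout; 0% = vehicle DMSO and 100% = high DMSO killing control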). The following applies: HTB85 osteosarcoma cells, drug combinations, stronger effect = higher value.
Assay [13] can be described thus: MDA-MB-436 breast carcinoma cell growth inhibition, synergistic combos for chromothripsis tumors, BGB or cisplatin combos (AID 1671458; call rule not given here;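 further: cells exposed for 96 hours; 0% = vehicle DMSO and 100% = killing by high DMSO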). Particulars: MDA-MB-436 breast carcinoma growth inhibition, drug combinations, stronger effect = higher value.
Assay [14] can be described thus: growth inhibition of BT084 medulloblastoma cells, cell-based, ICGC_MB145, cisplatin and BGB IC40 combos (AID 1671461; in the data active means inhibition above about 80%;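 further: cells exposed to drugs for 96 hours; 0% = vehicle DMSO and 100% = high DMSO full killing control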). The following applies: drug combinations, stronger effect = higher value.
The nature of assay [15]: growth inhibition of RCMB18 medulloblastoma cells, cell-based, cisplatin and BGB IC40 combos (AID 1671462; in the data active means inhibition above about 80%;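 further: cells exposed to compound for four days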). Particulars: stronger effect = higher value.
Assay [16] in a line: growth inhibition of CRL1545 osteosarcoma cells, cell-based, cisplatin and BGB IC20 combos (AID 1671464; in the data active means inhibition above about 80%;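 further: cells exposed to compound for 96 hours before readout; 0% = vehicle DMSO and 100% = high DMSO killing control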). Particulars: stronger effect = higher value.
Setting [17] is: stronger effect = lower value, cell number ratio, induced over uninduced.
[18] abbreviates: measured here: relative caspase fold change +Dox/-Dox.
[19] abbreviates: measured here: total cells with miR-34 induction, stronger effect = lower value.
The mark [20] stands for this setting: measured here: total cells without miR-34 induction.
Setting [21] is: MELAS cybrid survival, CellTiter-Glo 48 h, stronger effect = higher value.
Setting [22] is: Rieske KO mouse fibroblast survival, CellTiter-Glo 72 h.
The mark [23] stands for this setting: measured here: with BGB IC20 combination, at 0.5 µM.
Where [24] appears, read: measured here: with cisplatin IC20 combination, at 0.5 µM.

The results in this text go back to PubChem BioAssay.

Results filed as inconclusive are left out. The source made the active and inactive calls. Unless noted, cut-off not given; nearly all actives show AC50 up to about 30 µM.

Take `COc1ccc(-c2c(-c3ccc(O)cc3O)n[nH]c2C)cc1`: the result in [1], in [2], in [3], in [4] and in assay [5] was inactive. Further, the fold change in assay [6] (setting [17]) is 0.931 (inactive); in [6] (setting [18]) it was 0.724. Besides, the cell count in assay [6] (setting [19]) turned out to be 7090; in assay [6] (setting [20]) it was 7620. Besides, the z-score in assay [7] (setting [21]) was 0.614 (inactive); in assay [7] (setting [22]), -0.216.

Regarding `CCc1nc(-c2cccc(C)c2)c(-c2ccnc(NC(=O)c3ccccc3)c2)s1`, the outcome in assay [1] and in [8] was inactive. For the same molecule, the results for the fold change in [6] (setting [17]) and in [6] (setting [18]) were 0.974 (inactive) and 0.928, respectively. Moreover, the cell count turned out to be 5690 in assay [6] (setting [19]) and 5840 in assay [6] (setting [20]). In addition, the z-score is 0.655 (inactive) in [7] (setting [21]) and 0.137 in assay [7] (setting [22]).

Usually AC50 stands for the concentration at which the activity in the assay is half-maximal. As a reminder, the IC50 is the concentration needed to halve the response being measured. As to `N#Cc1c(C2CCNCC2)cc(-c2c(O)cccc2OCC2CC2)nc1N`, the AC50 in assay [1] was 23.5 µM (active); in [8] it was 13.2 µM (active). Moreover, in [5], the IC50 was 20.9 µM (active).

With `O=c1[nH]nc(OCCCc2ccc(Cl)cc2)c(NCc2cccnc2)c1Br`, the AC50 in assay [1] was 23.5 µM (active); in assay [8], 18.7 µM (active); in [4], 18.7 µM (active).

Usually inhibition stands for the drop in the measured response relative to a control, in per cent. Turning to `Cc1cn([C@@H]2O[C@H](CO)[C@@H](O)[C@@H]2F)c(=O)[nH]c1=O`, the result in assay [1], in [8] and in assay [4] was inactive. Further, the inhibition in [9] (at 0.5 µM, stronger effect = higher value) is -22.2% (inactive); in assay [9] (measured here: combination with BGB IC20, at 0.005 µM) it was -21.4%; in [9] (measured here: combination with BGB IC40, at 0.005 µM), 24.6%; in assay [9] (measured here: combination with BGB IC40, at 0.05 µM) it was -36.4%; in assay [9] (measured here: combination with cisplatin, at 0.5 µM, stronger effect = higher value), -29.1%; in assay [9] (measured here: combination with cisplatin, at 5 µM, stronger effect = higher value), -25.8%. Moreover, the inhibition is -42.9% in [10] (BGB combo, at 5 µM); 15.9% (inactive) in assay [10] (at 0.5 µM); -14% in [10] (cisplatin combo, at 5 µM); 25% in [10] (setting [23]); 22.2% in [10] (setting [24]); -22.6% in assay [10] (single agent, at 5 µM). In addition, the inhibition in assay [11] (BGB IC20 combo, at 0.005 µM) was -11.3%; in [11] (BGB IC40 combo, at 0.005 µM) it was -20.8%; in assay [11] (BGB IC40 combo, at 0.05 µM), -28.4%; in assay [11] (at 0.5 µM), -27.1% (inactive); in assay [11] (cisplatin combo, at 0.05 µM), -35%; in assay [11] (cisplatin combo, at 0.5 µM), -33.8%. Also, the inhibition was -27.5% in [11] (cisplatin combo, at 5 µM); -20.1% in assay [11] (measured here: 5 uM single agent, at 5 µM); 7.88% (inactive) in assay [12] (at 0.5 µM); 40.2% in assay [12] (measured here: with BGB IC20, at 0.5 µM); -1.08% in assay [12] (measured here: with BGB IC20, at 5 µM); -7.9% in assay [12] (measured here: with cisplatin IC20, at 0.5 µM). Besides, the inhibition in [12] (measured here: with cisplatin IC20, at 5 µM) is -2.9%; in assay [12] (single agent, at 5 µM), 6.67%; in assay [13] (at 0.5 µM), -24.5% (inactive); in [13] (measured here: BGB combination, at 0.5 µM), -21.7%; in assay [13] (measured here: BGB combination, at 5 µM) it was -19.5%; in [13] (measured here: cisplatin combination, at 0.5 µM), -37.4%. In addition, the inhibition in assay [13] (measured here: cisplatin combination, at 5 µM) was -37%; in assay [14] (at 0.5 µM), -12.8% (inactive); in assay [14] (cisplatin combination, at 0.5 µM), 3.7%; in assay [14] (cisplatin combination, at 5 µM), -127%; in assay [14] (measured here: BGB IC40 combination 0.05 uM, at 0.05 µM), -18.9%; in assay [14] (single agent, at 5 µM), -21.7%. Also, the inhibition in [15] (at 0.5 µM) was -23.1% (inactive); in assay [15] (cisplatin combo, at 5 µM) it was -15.5%; in [15] (measured here: BGB IC40 combination, at 0.05 µM) it was -13.9%; in assay [15] (measured here: combination with cisplatin, at 0.5 µM), -19%; in [15] (single agent, at 5 µM) it was -12.7%; in [16] (at 0.5 µM), 12.7% (inactive). For the same molecule, the inhibition is 6.33% in [16] (setting [23]); 14.6% in assay [16] (setting [24]); -20.4% in assay [16] (single agent, at 0.05 µM); 5.83% in assay [16] (single agent, at 5 µM).

With `CC(C)(C)NC(=O)Nc1cccc(Nc2ncc(F)c(NC(C)(C)CO)n2)c1`, the result in assay [1], in [2] and in [4] was inactive. Moreover, in assay [3], the AC50 was 4.68 µM (active).
